Measurements published in PubChem BioAssay.
Calls of active or inactive are those of the source.

Experiments:
[1] = binders of probe aFSTL3 on microarray, primary screen, stem cell growth factor project, biochemical, small-molecule microarray, fluorescence 635/667 (AID 1064); settings: higher = more signal;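 further: measures binding of the biotinylated anti-FSTL3 antibody to printed compounds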
[2] = binders from COS7 lysate, DM2A8 probe, primary screen, torsin A project, cell lysate, small-molecule microarray, fluorescence 635/667 (AID 1065); settings: higher = more signal, COS7 lysate expressing mutant human TOR1A
[3] = binders of probe aFGF2 on microarray, primary screen, stem cell growth factor project, biochemical, small-molecule microarray, fluorescence 635/667 (AID 1067); settings: higher = more signal;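 further: measures binding of biotinylated aFGF2 protein to printed compounds on slides; z-score merges feature fluorescence and signal-to-noise across triplicate slides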
[4] = binders of probe aFGF10 on microarray, primary screen, stem cell growth factor project, biochemical, small-molecule microarray, fluorescence 635/667 (AID 1071); settings: higher = more signal;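 further: score merges 667 nm spot intensity and signal to noise from triplicate slides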
[5] = target: Neurogenic locus notch homolog protein 2 (Homo sapiens) (UniProt Q04721); experiment: Notch2 binders on small-molecule microarrays, primary screen, biochemical, small-molecule microarray, 635 nm fluorescence, stem cell growth factors (AID 1073); settings: Notch2 binding, higher = more signal
[6] = target: Pro-neuregulin-1, membrane-bound isoform (Homo sapiens) (UniProt Q02297); experiment: NRG1 binders on small-molecule microarrays, primary screen, psychiatric disease protein project, biochemical, small-molecule microarray, fluorescence 635/667 (AID 1075); settings: NRG1 binding, 635 nm fluorescence, higher = more signal;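 further: score combines 667 nm spot fluorescence with signal to noise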
[7] = tested on: Neuregulin-1 EGF-like domain; experiment: binders of neuregulin-1 EGF-like domain, primary screen, biochemical, small-molecule microarray, 635 nm fluorescence (AID 1081); settings: small-molecule microarray binding, higher = more signal;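 further: binding of the protein to compounds printed on small-molecule microarray slides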
[8] = FRG1 promoter luciferase signal modulators, primary screen, FRG1 inhibition for FSHD, cell-based, C2C12 myotubes, firefly/Renilla luciferase, luminescence (AID 1084); settings: higher = more signal, called active from +8 up or from −8 down
[9] = binders of probe aFST on microarray, primary screen, stem cell growth factor project, biochemical, small-molecule microarray, fluorescence 635/667 (AID 1086); settings: higher = more signal;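 further: score merges 667 nm fluorescence with signal-to-noise of each printed compound spot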
[10] = binders of probe aHhip on microarray, primary screen, stem cell growth factor project, biochemical, small-molecule microarray, fluorescence 635/667 (AID 1087); settings: higher = more signal;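 further: score merges spot fluorescence at 667nm with spot signal to noise ratio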
[11] = tested on: PRMT1 (protein arginine N-methyltransferase 1); experiment: PRMT1 binders on small-molecule microarrays, primary screen, biochemical, small-molecule microarray, 635 nm fluorescence (AID 1088); settings: small-molecule microarray binding, higher = more signal;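 further: binding of Prmt1 protein to compounds spotted on small-molecule microarray slides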
[12] = yeast growth modulation, basal conditions, primary screen, YJM789 clinical isolate, OD600, 24 h (AID 1089);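 further: growth of clinical yeast isolate S. cerevisiae YJM 789 seeded 1000 cells per well; test concentration not given here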; settings: S. cerevisiae YJM789 growth, higher = more signal, called active from +8 up or from −8 down
[13] = fission yeast growth modulation, primary screen, strain 972, OD600, 24 h, no modulator (AID 1090);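 further: basal condition with compound alone and no growth modifier present; test concentration not given here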; settings: S. pombe 972 growth, higher = more signal, called active from +8 up or from −8 down
[14] = S. cerevisiae growth modulation with rapamycin, primary screen, strain BY4716, OD600, 96 h (AID 1091); settings: higher = more signal, called active from +8 up or from −8 down; further: test concentration not given here
[15] = target: Torsin-1A-interacting protein 2 (Homo sapiens) (UniProt Q8NFQ8); experiment: LULL1 binders on small-molecule microarray, primary screen, cell lysate, human LULL1 lysate, 635/667 nm fluorescence (AID 1092); settings: hLULL1 lysate binding, 635 nm fluorescence, higher = more signal;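 further: probe is lysate of COS7 cells overexpressing human LULL1; score merges per-feature 667 nm fluorescence with signal-to-noise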
[16] = E. coli growth modulation, two-sided OD650, primary screen, E. coli filamentation project, strain DRC41, 24 h (AID 1093); settings: OD650, 24 h, higher = more signal, called active from +8 up or from −8 down;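 further: MC1000 strain lacking acrAB efflux and sulA so SOS filamentation is blocked; test concentration not given here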
[17] = small-molecule microarray binders of probe aLefty2, primary screen, biochemical, biotinylated probe, 635/667 nm fluorescence (AID 1094); settings: higher = more signal;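 further: score merges spot fluorescence near 667 nm with spot signal-to-noise ratio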
[18] = tested on: Noggin (protein binding on small-molecule microarray); experiment: Noggin binders on small-molecule microarray, primary screen, biochemical, 635/667 nm fluorescence (AID 1095); settings: 635 nm fluorescence, higher = more signal;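 further: score merges 667 nm feature fluorescence with signal to noise over triplicate slides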
[19] = target: Neurogenic locus notch homolog protein 3 (Homo sapiens) (UniProt Q9UM47); experiment: NOTCH3 binders on small-molecule microarray, primary screen, biochemical, 635/667 nm fluorescence (AID 1096); settings: NOTCH3 binding, 635 nm fluorescence, higher = more signal
[20] = small-molecule microarray binders of probe aEGFR, primary screen, biochemical, biotinylated probe, 635/667 nm fluorescence (AID 1097); settings: higher = more signal;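 further: probe is a biotinylated anti-EGFR antibody binding compounds printed on slides; score combines fluorescence near 667 nm and signal to noise of each spot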

Sequence of Neurogenic locus notch homolog protein 3 (Homo sapiens) (Q9UM47 whole entry, looked up): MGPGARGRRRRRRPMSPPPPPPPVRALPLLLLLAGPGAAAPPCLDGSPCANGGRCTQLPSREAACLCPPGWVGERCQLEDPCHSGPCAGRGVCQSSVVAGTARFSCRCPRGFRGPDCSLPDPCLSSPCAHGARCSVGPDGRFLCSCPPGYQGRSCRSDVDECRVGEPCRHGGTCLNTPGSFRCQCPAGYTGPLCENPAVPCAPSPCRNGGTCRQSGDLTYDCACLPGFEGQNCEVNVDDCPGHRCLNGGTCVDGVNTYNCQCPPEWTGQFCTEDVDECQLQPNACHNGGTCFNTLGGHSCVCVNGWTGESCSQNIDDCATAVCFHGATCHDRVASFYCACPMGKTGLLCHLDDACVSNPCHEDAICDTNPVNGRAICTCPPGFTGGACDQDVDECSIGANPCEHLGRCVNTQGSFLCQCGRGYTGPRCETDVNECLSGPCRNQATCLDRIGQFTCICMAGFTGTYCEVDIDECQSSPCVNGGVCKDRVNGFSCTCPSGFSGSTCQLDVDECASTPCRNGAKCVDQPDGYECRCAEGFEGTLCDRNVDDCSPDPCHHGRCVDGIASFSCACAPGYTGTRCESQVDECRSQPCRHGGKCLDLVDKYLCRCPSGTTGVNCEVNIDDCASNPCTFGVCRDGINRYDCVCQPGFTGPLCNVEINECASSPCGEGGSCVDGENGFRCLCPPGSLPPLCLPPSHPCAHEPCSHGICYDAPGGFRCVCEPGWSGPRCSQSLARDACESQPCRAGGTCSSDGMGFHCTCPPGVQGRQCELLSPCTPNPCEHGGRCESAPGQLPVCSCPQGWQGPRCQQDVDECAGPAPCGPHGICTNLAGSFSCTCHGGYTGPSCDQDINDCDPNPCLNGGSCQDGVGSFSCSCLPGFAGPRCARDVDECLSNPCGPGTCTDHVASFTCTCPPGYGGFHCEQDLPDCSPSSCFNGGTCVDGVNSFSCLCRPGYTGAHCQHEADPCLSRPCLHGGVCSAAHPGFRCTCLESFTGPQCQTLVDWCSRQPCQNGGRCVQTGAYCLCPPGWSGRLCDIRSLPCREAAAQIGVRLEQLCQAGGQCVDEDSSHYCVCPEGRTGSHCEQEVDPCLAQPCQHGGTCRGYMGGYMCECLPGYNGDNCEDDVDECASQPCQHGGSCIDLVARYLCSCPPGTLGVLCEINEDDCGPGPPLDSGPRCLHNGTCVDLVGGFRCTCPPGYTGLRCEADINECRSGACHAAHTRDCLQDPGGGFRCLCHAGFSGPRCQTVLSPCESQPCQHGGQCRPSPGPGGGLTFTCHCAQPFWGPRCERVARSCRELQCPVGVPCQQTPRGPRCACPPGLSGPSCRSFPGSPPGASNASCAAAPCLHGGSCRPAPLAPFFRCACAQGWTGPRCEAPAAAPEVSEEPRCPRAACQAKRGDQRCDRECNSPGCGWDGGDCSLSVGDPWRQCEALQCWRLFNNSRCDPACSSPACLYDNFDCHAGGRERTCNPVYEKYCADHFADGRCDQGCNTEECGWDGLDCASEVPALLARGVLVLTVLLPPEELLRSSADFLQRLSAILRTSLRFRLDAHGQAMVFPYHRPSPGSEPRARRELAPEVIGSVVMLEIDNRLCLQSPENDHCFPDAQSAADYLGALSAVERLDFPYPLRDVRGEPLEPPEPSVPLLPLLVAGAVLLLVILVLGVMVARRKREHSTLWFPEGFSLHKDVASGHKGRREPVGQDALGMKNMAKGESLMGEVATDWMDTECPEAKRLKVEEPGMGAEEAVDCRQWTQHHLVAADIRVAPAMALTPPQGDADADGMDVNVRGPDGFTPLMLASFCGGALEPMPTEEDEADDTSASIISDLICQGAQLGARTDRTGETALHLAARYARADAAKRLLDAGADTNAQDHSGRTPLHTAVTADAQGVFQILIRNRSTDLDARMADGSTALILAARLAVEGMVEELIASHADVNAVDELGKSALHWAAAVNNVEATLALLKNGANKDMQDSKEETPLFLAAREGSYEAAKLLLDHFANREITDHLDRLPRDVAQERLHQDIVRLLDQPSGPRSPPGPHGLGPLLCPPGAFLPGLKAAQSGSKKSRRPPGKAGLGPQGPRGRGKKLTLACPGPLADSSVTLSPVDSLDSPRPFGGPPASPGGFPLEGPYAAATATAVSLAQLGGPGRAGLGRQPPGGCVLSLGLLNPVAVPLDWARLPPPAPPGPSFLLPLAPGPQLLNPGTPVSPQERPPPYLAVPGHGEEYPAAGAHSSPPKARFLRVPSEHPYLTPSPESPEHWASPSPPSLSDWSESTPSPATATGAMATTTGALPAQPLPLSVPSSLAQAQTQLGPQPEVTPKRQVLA
Sequence of Pro-neuregulin-1, membrane-bound isoform (Homo sapiens) (Q02297 whole entry, looked up, the tested form may be a part, canonical isoform): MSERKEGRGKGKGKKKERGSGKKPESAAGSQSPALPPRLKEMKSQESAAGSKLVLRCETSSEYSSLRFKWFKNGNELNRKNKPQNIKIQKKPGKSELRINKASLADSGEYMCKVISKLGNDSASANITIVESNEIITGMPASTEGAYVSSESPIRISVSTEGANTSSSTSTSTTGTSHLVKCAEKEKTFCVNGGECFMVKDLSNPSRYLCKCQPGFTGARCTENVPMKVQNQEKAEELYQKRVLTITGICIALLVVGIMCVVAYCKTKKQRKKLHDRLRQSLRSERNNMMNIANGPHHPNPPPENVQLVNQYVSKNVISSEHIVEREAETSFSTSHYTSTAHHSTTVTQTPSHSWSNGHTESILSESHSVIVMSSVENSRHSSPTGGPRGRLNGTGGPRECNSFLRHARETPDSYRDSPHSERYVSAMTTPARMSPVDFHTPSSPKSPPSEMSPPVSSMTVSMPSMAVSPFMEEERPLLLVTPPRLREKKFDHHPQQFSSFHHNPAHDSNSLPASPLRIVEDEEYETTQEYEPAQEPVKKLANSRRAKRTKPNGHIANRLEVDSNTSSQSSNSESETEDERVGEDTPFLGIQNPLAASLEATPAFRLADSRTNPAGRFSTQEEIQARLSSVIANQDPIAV
Sequence of Torsin-1A-interacting protein 2 (Homo sapiens) (Q8NFQ8 whole entry, looked up): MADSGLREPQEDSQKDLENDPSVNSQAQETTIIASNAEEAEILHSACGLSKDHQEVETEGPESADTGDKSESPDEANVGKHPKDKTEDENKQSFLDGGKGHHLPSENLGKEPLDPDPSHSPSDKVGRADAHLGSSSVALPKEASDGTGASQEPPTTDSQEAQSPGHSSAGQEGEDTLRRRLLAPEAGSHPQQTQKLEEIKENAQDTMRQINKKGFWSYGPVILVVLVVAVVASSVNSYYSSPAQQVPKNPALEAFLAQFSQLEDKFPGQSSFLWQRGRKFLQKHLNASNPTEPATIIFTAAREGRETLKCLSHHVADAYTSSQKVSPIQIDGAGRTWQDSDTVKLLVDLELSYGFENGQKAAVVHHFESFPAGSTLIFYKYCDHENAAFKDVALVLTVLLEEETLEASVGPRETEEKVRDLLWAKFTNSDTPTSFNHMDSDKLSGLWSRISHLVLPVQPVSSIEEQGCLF

Compound	composite z-score [1]	composite z-score [2]	composite z-score [3]	composite z-score [4]	composite z-score [5]	composite z-score [6]	composite z-score [7]	z-score [8]	composite z-score [9]	composite z-score [10]	composite z-score [11]	z-score [12]	z-score [13]	z-score [14]	composite z-score [15]	z-score [16]	composite z-score [17]	composite z-score [18]	composite z-score [19]	composite z-score [20]
CN1C2C=C(CCCO)C(C3C(=O)N(C(N)=O)C(=O)C32)C1c1ccc(CN2CCCC2)cc1 (stereo not given)	0.0355	-0.214	-0.143	-0.0598	-0.851	-0.612	-0.24	0.75 (inactive)	-0.887	0.141	-0.378	-1.64 (inactive)	0.715 (inactive)	-0.55 (inactive)	-0.736	0.194 (inactive)	-0.253	-0.354	-0.615	-0.242
C[C@]1(C(=O)NC2CC2)c2ccccc2C(=O)N(Cc2cc(C(F)(F)F)cc(C(F)(F)F)c2)[C@H]1c1ccc(CO)cc1	0.098	0.14	0.0458	0.31	1.26	0.354	1.26	-0.583 (inactive)	0.603	-0.0994	1.38	0.412 (inactive)	-1.05 (inactive)	-0.0211 (inactive)	1.32	1.08 (inactive)	0.0868	0.829	0.967	-0.0013
C=C(COC)/C(=C/C[C@@H](OC(C)=O)c1ccc(OCCO)cc1)c1cc(C(=O)OC)ccc1OC	-0.524	0.118	-0.0316	0.872	0.62	0.67	0.705	0.296 (inactive)	0.627	0.107	1.54	0.0937 (inactive)	-0.51 (inactive)	-0.645 (inactive)	2.16	-0.018 (inactive)	-0.027	1.35	1.12	-0.0728
CC(C)C[C@@H]1NC(=O)[C@@H]2C[C@H](C(=O)NCCCCCN)[C@H](c3cccc(OCCO)c3)N2C1=O	0.235	-0.0087	0.0465	0.796	0.128	1.4	1.29	-0.284 (inactive)	0.393	0.28	1.3	-4.39 (inactive)	-0.894 (inactive)	-1.13 (inactive)	2.73	0.758 (inactive)	0.215	0.359	0.244	-0.0549
COc1ccc(CCN2C(=O)[C@@]3(c4ccc([N+](=O)[O-])cc4)CC(=O)N(C4CCCCC4)[C@@H]3c3ccc(CO)cc32)cc1	-0.126	0.0269	-0.148	-0.0632	-0.0731	0.0125	1.46	0.912 (inactive)	-0.135	-0.0994	1.09	-1.82 (inactive)	0.701 (inactive)	-1.83 (inactive)	0.479	0.483 (inactive)	-0.0246	0.792	0.441	-0.1
C=CCOC(=O)[C@@H]1[C@H]2C(=O)O[C@H](c3ccccc3)[C@H](c3ccccc3)N2[C@H](c2ccc(OCCOC(=O)[C@@H]3C[C@@H]4C(=O)N[C@@H](Cc5ccccc5)C(=O)N4[C@@H]3c3ccc(O)cc3)cc2)[C@@]12C(=O)Nc1ccc(I)cc12	-0.219	0.602	-0.0944	0.302	0.825	0.612	1.14	1.42 (inactive)	0.11	0.238	1.55	0.607 (inactive)	1.18 (inactive)	4.44 (inactive)	2.06	1.37 (inactive)	-0.135	1.87	1.11	-0.0828
O=C1O[C@H](c2ccccc2)[C@H](c2ccccc2)N2[C@H]1[C@@H](C(=O)NC[C@H](O)c1ccccc1)[C@]1(C(=O)Nc3ccccc31)[C@H]2c1ccc(OCCO)cc1	0.0809	0.267	-0.039	0.345	0.404	1.05	1.21	1.8 (inactive)	0.368	0.0551	1.58	2.12 (inactive)	1.93 (inactive)	5.07 (inactive)	2.39	-0.965 (inactive)	-0.147	0.234	0.797	-0.0244
CCCC[C@H]1OB(O)C[C@H]2C1=C(COc1ccccc1)C[C@H]1C(=O)N(C)C(=O)[C@H]12	-0.32	-0.353	-0.085	0.121	0.85	0.0746	0.462	-0.153 (inactive)	1.2	-0.0754	-0.0361	-0.454 (inactive)	-1.03 (inactive)	-0.861 (inactive)	0.265	-0.632 (inactive)	0.0784	0.231	0.187	-0.0714
O=C1C2C=CC(C(O)C3CCCCC3)N(Nc3ccc([N+](=O)[O-])cc3)C2C(=O)N1c1ccccc1 (stereo not given)	0.274	0.167	0.0333	0.239	-0.795	1.33	1.18	-1.48 (inactive)	-0.688	-0.236	1.56	0.139 (inactive)	0.341 (inactive)	3.55 (inactive)	3.19	-1.15 (inactive)	-0.314	-0.995	-0.273	-0.226
CC(C)(C)OC(=O)CC[C@@]1(C(=O)NCC(O)CO)N=C(c2ccc(OCCCO)cc2)O[C@@H]1c1ccccc1N=[N+]=[N-] (stereo not given in full)	0.119	1.11	0.0599	0.559	1.2	1.97	1.17	2.43 (inactive)	0.552	-0.0618	1.54	1.17 (inactive)	-1.74 (inactive)	4.99 (inactive)	3.76	1.26 (inactive)	0.247	1.04	0.626	0.0773
CCOC(=O)C1=CCC(c2ccc(C)cc2)N(S(=O)(=O)c2ccc(C)cc2)C1 (stereo not given)	0.464	-0.0577	-0.0499	0.101	0.255	0.38	0.923	-4.43 (inactive)	0.261	-0.0994	0.329	0.564 (inactive)	1.59 (inactive)	2.26 (inactive)	1.69	-0.422 (inactive)	0.0283	-0.0866	0.234	-0.121
Cc1ccc(C(C)CC(O)C2C=CC3C(=O)N(c4ccccc4)C(=O)C3N2Nc2ccc([N+](=O)[O-])cc2)o1 (stereo not given)	-0.0729	0.123	0.0757	0.513	1.51	1.69	1.2	0.296 (inactive)	1.51	0.0373	1.55	0.0574 (inactive)	0.593 (inactive)	1.31 (inactive)	3.1	-0.468 (inactive)	0.157	0.181	1.1	0.0807
CCOC(=O)C1=CCC(c2ccccc2)N(S(=O)(=O)CC[Si](C)(C)C)C1 (stereo not given)	-0.264	0.701	-0.137	-0.765	-0.606	0.0168	-0.518	-3.74 (inactive)	-0.407	-0.0994	-0.0595	-0.465 (inactive)	0.178 (inactive)	2.78 (inactive)	0.0058	0.185 (inactive)	-0.235	-0.288	-0.822	-0.334
CN(C)C(=O)[C@]1(Cc2ccccc2CN=[N+]=[N-])N=C(c2ccc(OCCCO)cc2)O[C@@H]1c1ccccc1CN=[N+]=[N-]	-0.0551	1.26	0.0858	1.18	1.43	0.559	1.27	-1.45 (inactive)	1.64	-0.318	1.56	-0.0966 (inactive)	-0.16 (inactive)	4.49 (inactive)	3.59	-0.255 (inactive)	0.0112	1.18	1.11	0.0816
CC(=O)N1Cc2ccccc2C[C@@]2(COC(c3ccc(OCCCO)cc3)=N2)C1=O	1.54	0.842	0.235	0.51	1.18	1.4	1.07	-0.41 (inactive)	1.83	-0.21	1.55	-3.98 (inactive)	-0.737 (inactive)	-0.965 (inactive)	2.25	1.81 (inactive)	0.518	0.515	1.03	0.119
CCCC[C@@H]1C[C@H]1[C@@H](NC(=O)c1ccco1)c1ccc(C(=O)OC)cc1	0.238	-0.0736	-0.124	0.286	-0.253	0.0609	-0.216	-0.0679 (inactive)	0.285	0.379	0.488	-0.152 (inactive)	-1.61 (inactive)	0.06 (inactive)	1.93	-1.53 (inactive)	0.0258	-1.2	-0.64	-0.171
O=C1NC(=O)C2C1C=CC(C(O)c1ccccc1)N2Nc1ccc(Cl)cc1Cl (stereo not given)	-0.324	0.299	0.162	0.803	1.54	1.37	1.15	-1.44 (inactive)	1.32	-0.156	1.56	-25.6 (active)	-4.35 (inactive)	-1.48 (inactive)	3.74	-1.8 (inactive)	0.0847	0.385	1.12	0.063
O=C(c1ccccc1)N1Cc2ccccc2[C@@H]2OC(c3ccc(OCCCO)cc3)=N[C@]2(Cc2ccccc2)C1=O	-0.0231	0.483	0.0462	0.158	0.649	1.32	1.24	-1.05 (inactive)	-0.171	-0.208	1.2	-0.756 (inactive)	0.833 (inactive)	4.11 (inactive)	3.13	-0.0783 (inactive)	0.0337	1.05	1.1	-0.0187
CCOC(=O)[C@H]1C/C=C/C[C@H](C(=O)OCC)C(=O)O[C@H]2[C@@H](OC)O[C@H](CO)[C@@H](OC(=O)Nc3ccc(C#N)cc3)[C@@H]2OC1=O	0.0283	-0.317	-0.0414	0.287	-0.194	1.39	1.02	-0.1 (inactive)	0.143	-0.119	0.595	-1.87 (inactive)	-1.11 (inactive)	32.1 (active)	2.36	1.92 (inactive)	-0.162	0.0435	0.466	-0.382
COc1ccc([Si](C)(C)[C@H]2[C@H](CCO)O[C@@]3(C(=O)N(Cc4ccc(N5C(=O)COc6ccccc65)cc4)c4ccccc43)[C@@H]2C)cc1	0.0421	-0.271	-0.14	-0.164	-0.24	0.774	0.474	-3.99 (inactive)	-0.148	0.0129	1.06	0.223 (inactive)	-0.379 (inactive)	25.3 (active)	1.31	-0.132 (inactive)	-0.0796	-0.6	-0.0154	-0.222
